Assay results taken from the supplement of paper PMC12350171.
Counter-ions that a name gives are not always drawn.

Tests used:
Details in all cases: 20 µM
[1] = tested on: Haemophilus parainfluenzae; assay: growth AUC normalised to DMSO control (fraction of control); higher = less growth inhibition, active = hit call of the paper
Method in brief: (§1)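 Hemin and NAD were added to the medium for Haemophilus parainfluenzae. All pathogens, after two anaerobic passages, were inoculated at a starting OD578 of 0.01 into pre-reduced mGAM plates with 20 μM compound and 1% DMSO under breathable seals, and OD578 was read hourly for 24 h in three biological replicates. AUC of each growth curve was obtained with the trapezoidal rule up to the exponential-to-stationary transition and normalised to DMSO controls from the same plate.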

[2] = tested on: Salmonella enterica typhimurium; assay: as above
Method in brief: as §1

[3] = tested on: Shigella flexneri; assay: as above
Method in brief: as §1

[4] = tested on: Vibrio cholerae; assay: as above
Method in brief: as §1

[5] = tested on: Yersinia pseudotuberculosis; assay: as above
Method in brief: as §1

[6] = tested on: P. vulgatus RND KO; assay: growth AUC normalised to DMSO control (median) (fraction of control); higher = less growth inhibition, active = hit call of the paper
Method in brief: (§2)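 Each strain went through two overnight passages under anaerobic conditions before growth in mGAM in 96-well plates, starting at OD578 0.01, with each compound from the approved-drug library at 20 μM and 1% DMSO. Inside an anaerobic incubator, OD578 was recorded every hour for 24 h. Growth curves were cut off at entry into stationary phase, and the area under the curve was calculated by the trapezoidal rule and normalised to vehicle wells on the same plate. Reported values are medians of three biological replicates.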

[7] = tested on: P. vulgatus WT; assay: as above
Method in brief: as §2

[8] = tested on: S. enterica typhimurium WT; assay: as above
Method in brief: as §2

[9] = tested on: S. enterica typhimurium tolC KO; assay: as above
Method in brief: as §2

Measured: growth AUC normalised to DMSO control
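Wherever growth AUC normalised to DMSO control (median) is given: active when median AUC fell below 0.1.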

NC(=O)C[S+]([O-])C(c1ccccc1)c1ccccc1 (stereo not drawn) [Modafinil]
inactive: [1] 1 | [2] 0.994 | [3] 0.982 | [4] 0.998 | [5] 0.998 | [6] 1 | [7] 0.993 | [8] 1 | [9] 0.976

CN(C)[C@@H]1C(=O)C(C(N)=O)=C(O)[C@@]2(O)C(=O)C3=C(O)c4c(O)cccc4[C@@](C)(O)[C@H]3C[C@@H]12 [Tetracycline hydrochloride]
active: [1] 0.0479 | [2] 0.00376 | [3] 0.0389 | [4] 0.0365 | [5] 0.0501 | [6] 0.0124 | [7] 0.013 | [8] 0.0084 | [9] 0.00234

CN(C)[C@@H]1C(=O)C(C(N)=O)=C(O)[C@@]2(O)C(=O)C3=C(O)c4c(O)ccc(Cl)c4[C@@](C)(O)[C@H]3C[C@@H]12 [Chlortetracycline hydrochloride]
active: [1] 0.0445 | [2] 0.00172 | [3] 0.0163 | [4] 0.0321 | [5] 0.0311 | [6] 0.0183 | [7] 0.0152 | [8] 0.00367 | [9] 0.00506

CCN(C(C)=O)c1cccc(-c2ccnc3c(C#N)cnn23)c1 [Zaleplon]
inactive: [1] 0.975 | [2] 0.978 | [3] 0.954 | [4] 0.97 | [5] 1 | [6] 1 | [7] 1 | [8] 1 | [9] 0.992

CN1C(=O)CCS(=O)(=O)C1c1ccc(Cl)cc1 (stereo not drawn) [Chlormezanone]
inactive: [1] 1.02 | [2] 1 | [3] 0.992 | [4] 1.01 | [5] 0.995 | [6] 1.03 | [7] 1.02 | [8] 1 | [9] 1

CCOC(=O)c1cncn1[C@H](C)c1ccccc1 [Etomidate]
inactive: [1] 1.02 | [2] 1.01 | [3] 1 | [4] 1.03 | [5] 0.984 | [6] 1.07 | [7] 1.1 | [8] 1 | [9] 0.978

C=C(C)[C@@H]1[C@H]2OC(=O)[C@@H]1[C@]1(O)C[C@H]3O[C@]34C(=O)O[C@H]2[C@]14C [Picrotoxinin]
inactive: [1] 1 | [2] 1 | [3] 0.96 | [4] 1 | [5] 0.997 | [6] 1.03 | [7] 1.03 | [8] 1.02 | [9] 1.02

CCC(=O)O[C@@](Cc1ccccc1)(c1ccccc1)[C@@H](C)CN(C)C [Levopropoxyphene napsylate]
inactive: [1] 1 | [2] 0.999 | [3] 1.04 | [4] 1 | [5] 1.02 | [6] 1.03 | [7] 1.05 | [8] 1 | [9] 0.995

C[C@]12CC[C@H](O)C[C@H]1CC[C@@H]1[C@@H]2C[C@@H](O)[C@]2(C)[C@@H](C3=CC(=O)OC3)CC[C@]12O [Digoxigenin]
inactive: [1] 1.01 | [2] 1.03 | [3] 0.999 | [4] 1.03 | [5] 0.998 | [6] 0.998 | [7] 1.04 | [8] 1.01 | [9] 1

CCN[C@@H](C)Cc1cccc(C(F)(F)F)c1 [Dexfenfluramine hydrochloride]
inactive: [1] 1.01 | [2] 0.995 | [3] 1.02 | [4] 1.02 | [5] 0.995 | [6] 1 | [7] 1.02 | [8] 0.996 | [9] 1

C1CCc2nnnn2CC1 [Pentylenetetrazole]
inactive: [1] 1.01 | [2] 0.978 | [3] 1.01 | [4] 1.04 | [5] 0.976 | [6] 1.03 | [7] 1.06 | [8] 1 | [9] 0.986

CC[C@@H](CO)NC(=O)[C@@H]1C=C2c3cccc4[nH]cc(c34)C[C@H]2N(C)C1 [Methylergometrine maleate]
inactive: [1] 0.997 | [2] 0.985 | [3] 0.966 | [4] 1.01 | [5] 0.998 | [6] 0.975 | [7] 0.952 | [8] 0.993 | [9] 1

CN(C)C(=O)Oc1cccc([N+](C)(C)C)c1 [Neostigmine bromide]
inactive: [1] 1 | [2] 1 | [3] 0.994 | [4] 1.01 | [5] 0.916 | [6] 1 | [7] 0.997 | [8] 1 | [9] 1.01

CN1[C@@H]2CC[C@H]1C[C@@H](OC(=O)C(CO)c1ccccc1)C2 (stereo partly drawn) [Atropine sulfate monohydrate]
inactive: [1] 1.06 | [2] 1.01 | [3] 1.06 | [4] 1.03 | [5] 1 | [6] 1.04 | [7] 1.07 | [8] 1.01 | [9] 0.987

O=C(CCCN1CCC2(CC1)C(=O)NCN2c1ccccc1)c1ccc(F)cc1 [Spiperone]
inactive: [1] 0.953 | [2] 0.978 | [3] 0.978 | [4] 0.917 | [5] 0.985 | [6] 0.98 | [7] 0.988 | [8] 0.995 | [9] 0.979

CCC1(c2cccc(O)c2)CCCCN(C)C1 (stereo not drawn) [Meptazinol hydrochloride]
inactive: [1] 0.961 | [2] 0.983 | [3] 0.948 | [4] 0.974 | [5] 0.994 | [6] 0.993 | [7] 0.982 | [8] 0.998 | [9] 1

COc1ccc(CCN2CCC(Nc3nc4ccccc4n3Cc3ccc(F)cc3)CC2)cc1 [Astemizole]
inactive: [1] 1.02 | [2] 1.05 | [3] 0.997 | [4] 0.934 | [5] 1.02 | [6] 1.01 | [7] 0.986 | [8] 1 | [9] 0.962

O=c1[nH]c2ccccc2n1C1CCN(CCCC(c2ccc(F)cc2)c2ccc(F)cc2)CC1 [Pimozide]
inactive: [1] 0.788 | [2] 0.998 | [3] 1 | [4] 1.07 | [5] 1.02 | [6] 1.14 | [7] 1 | [8] 0.998 | [9] 0.971

COc1cc([C@@H]2c3cc4c(cc3[C@H](O)[C@H]3COC(=O)[C@H]23)OCO4)cc(OC)c1OC [Podophyllotoxin]
inactive: [1] 1.04 | [2] 0.999 | [3] 0.999 | [4] 1.02 | [5] 1.01 | [6] 1 | [7] 1.02 | [8] 0.998 | [9] 0.996

COc1cc2c(c(OC)c1OC)-c1ccc(OC)c(=O)cc1[C@@H](NC(C)=O)CC2 [Colchicine]
inactive: [1] 0.981 | [2] 0.988 | [3] 0.964 | [4] 0.98 | [5] 0.977 | [6] 0.988 | [7] 0.986 | [8] 1 | [9] 1.01

COc1ccc(C(CN(C)C)C2(O)CCCCC2)cc1 (stereo not drawn) [Venlafaxine]
inactive: [1] 1.33 | [2] 0.98 | [3] 0.957 | [4] 0.984 | [5] 1.08 | [6] 0.997 | [7] 0.999 | [8] 0.997 | [9] 1

CC(=O)OC1CN2CCC1CC2 (stereo not drawn) [Aceclidine hydrochloride]
inactive: [1] 1.02 | [2] 1 | [3] 1.01 | [4] 1.03 | [5] 0.994 | [6] 0.994 | [7] 1.03 | [8] 1.01 | [9] 0.999
